ssDAF12 agonist = activates DAF-12 receptor from parasite S. stercoralis. HEK293 ssDAF-12/GRIP1 lit1-tk-luc reporter, luminescence; % of 3 µM dafachronic acid response. activation, % at 6.8 µM. 370,000 compounds, 1% hits. AID 652126;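 active means activation above the mean over all tested compounds plus 3 SD, cut at about 0.9% in these data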
hcDAF12 agonist = activates DAF-12 receptor from parasite H. contortus; activation, % at 6.8 µM; 370,000 compounds, 1.4% hits; HEK293 hcDAF-12 lit1-tk-luc reporter, luminescence; 0% DMSO, 100% Δ7-dafachronic acid; AID 652067;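 active means activation above the mean of all tested compounds plus 3 SD, cut at about 5.5% in these data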
DAX1 inh-1 = DAX1 (NR0B1) inhibition, primary screen; inhibition, % at 6.8 µM; 370,000 compounds, 1.1% hits; HEK293T StAR-luciferase reporter, SF-1/DAX-1 repression relief;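 active means inhibition above the mean over all tested compounds plus 3 SD, cut at about 3.6% in these data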;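 further: higher inhibition means more luminescence from relief of DAX-1 repression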
hgDAF12 agonist = agonists of H. glycines DAF-12 nuclear receptor | HEK293 GAL4-hgDAF12 UAS-luciferase reporter, agonist luminescence; normalized to butyrate control | activation, % at 6.8 µM | 370,000 compounds, 1.8% hits;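 active means activation above a cutoff set at the mean of all screened compounds plus 3 SD, cut at about 10% in these data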
DAX1 inh-2 = inhibits human nuclear receptor DAX1; P51843; HEK293 Gal4-DAX1 luciferase reporter, luminescence; inhibition, % at 6.75 µM; 340,000 compounds, 0.99% hits; AID 504766;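 active means inhibition above the mean over all tested compounds plus 3 SD, cut at about 4.2% in these data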;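 further: inhibition shows as a rise in luminescence from relieved DAX1 repression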
Target sequence (P51843 207-470 limits assumed): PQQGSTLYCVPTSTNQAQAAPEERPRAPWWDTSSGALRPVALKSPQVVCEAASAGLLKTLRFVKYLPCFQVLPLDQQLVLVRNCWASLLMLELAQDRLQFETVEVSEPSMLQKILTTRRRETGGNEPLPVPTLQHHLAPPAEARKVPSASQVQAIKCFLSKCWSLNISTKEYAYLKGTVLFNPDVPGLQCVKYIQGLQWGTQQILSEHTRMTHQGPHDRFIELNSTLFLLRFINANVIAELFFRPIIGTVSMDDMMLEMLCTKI
SMARCA2 activ = SMARCA2 function activation, primary screen. MG213 cells, MMTV-luciferase reporter, dexamethasone, overnight. activation, % at 9.1 µM. 370,000 compounds, 1% hits. AID 652017; in the data active means activation above about 7.8%
LXRb hcDAF ctr = counter-screen for hcDAF-12 agonists: agonists of human LXR-beta; shares compounds with hcDAF12 agonist; HEK293 Gal4-LXR tk-luc reporter, luminescence, 24 h; normalized: DMSO 0%, positive control 100%; activation, % at 6.8 µM; 3,400 tested, under 10 active;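 active means mean percent activation of the reporter above a cutoff set as the average over tested compounds plus their standard deviation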
Target sequence (P55055 whole entry, looked up, the tested form may be a part): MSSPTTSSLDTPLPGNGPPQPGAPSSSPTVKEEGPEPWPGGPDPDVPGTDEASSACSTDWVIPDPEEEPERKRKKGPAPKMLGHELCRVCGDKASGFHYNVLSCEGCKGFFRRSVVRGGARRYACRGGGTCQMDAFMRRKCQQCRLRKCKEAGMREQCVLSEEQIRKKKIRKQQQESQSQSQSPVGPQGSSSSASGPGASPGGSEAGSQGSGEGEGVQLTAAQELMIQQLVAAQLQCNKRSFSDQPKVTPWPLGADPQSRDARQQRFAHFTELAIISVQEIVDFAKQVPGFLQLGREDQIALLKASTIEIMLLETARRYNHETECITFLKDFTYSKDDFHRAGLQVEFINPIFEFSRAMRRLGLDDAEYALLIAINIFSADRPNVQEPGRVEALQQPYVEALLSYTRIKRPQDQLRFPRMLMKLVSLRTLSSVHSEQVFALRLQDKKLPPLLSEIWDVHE
hcDAF12 conf = confirmation of H. contortus DAF-12 agonists | HEK293 hcDAF-12 lit1-tk-luc reporter, luminescence; % of Δ7-dafachronic acid response | shares compounds with hcDAF12 agonist | 3,400 compounds, 61% hits | activation, % at 6.8 µM;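 active means mean activation across triplicate tests above the threshold derived from the earlier primary screen, cut at about 5.5% in these data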
Large screens that a line does not name were inactive (follow-up assays come after a bar, where shown). Compounds with a hit are over-represented: about 4.8% of the library has one in this group of screens.

NC(=O)C1CC(=O)N(c2ccc(OCc3ccccc3Cl)cc2)C1 (configuration not stated)	hcDAF12 agonist 7.3 | LXRb hcDAF ctr inactive | hcDAF12 conf inactive
Cc1cccc(OCC(O)Cn2c(=N)n(Cc3ccccc3)c3ccccc32)c1 (configuration not stated)	none
O=C(NC(=S)Nc1nc2ccccc2s1)c1ccco1	ssDAF12 agonist 2.2, hcDAF12 agonist 11, hgDAF12 agonist 13 | LXRb hcDAF ctr inactive | hcDAF12 conf 12
Cc1ccc(-n2ncc(Cl)c2C(=O)NC2CC2)cc1	hcDAF12 agonist 8.8, hgDAF12 agonist 11 | LXRb hcDAF ctr inactive | hcDAF12 conf 5.6
C=CC[C@@H]1NN2C(=O)[C@@H](CCCC)[C@@H]3c4ccccc4C=NN3[C@@H]2c2ccccc21	none (no result: DAX1 inh-2)
O=C(Nc1nc2ncccn2c1-c1ccccc1)c1ccc(F)cc1	none (no result: DAX1 inh-2)
COC(=O)[C@H]1C[C@@]2(N3CCCCC3)c3ccccc3N[C@H]2N1S(=O)(=O)c1ccc(C)cc1	none (no result: DAX1 inh-2)
COc1ccc(C(=O)C2(C(=O)Nc3cc(C)cc(C)c3)CC(c3ccccc3C(F)(F)F)=NO2)cc1 (configuration not stated)	none (no result: DAX1 inh-2)
CCSc1nnc(NC(=O)c2ccc3c(c2)OCO3)s1	none
C#CCN1CC(N(C)CCOC(=O)c2ccc(OC)c(OC)c2)CS1(=O)=O (configuration not stated)	none (no result: DAX1 inh-2)
Cc1[nH]c2ccccc2c1/C=N/Nc1cccc(C(=O)O)c1	ssDAF12 agonist 0.9, hcDAF12 agonist 11, hgDAF12 agonist 13 | LXRb hcDAF ctr inactive | hcDAF12 conf 13
COc1ccc(Cl)cc1C(=O)NCC(c1ccco1)N(C)C (configuration not stated)	hcDAF12 agonist 7.3 | LXRb hcDAF ctr inactive | hcDAF12 conf inactive
COC(=O)CNC(=O)CN1C(=O)N(c2ccccc2)C(N(O)C(=O)Nc2ccccc2)C1(C)C (configuration not stated)	none
Cc1cc(O)c(C(=O)/C=C/c2ccc(C(C)C)cc2)c(=O)o1	ssDAF12 agonist 1.1, hcDAF12 agonist 8.6, hgDAF12 agonist 10.8, DAX1 inh-2 5.7 | LXRb hcDAF ctr inactive | hcDAF12 conf inactive
O=C(/C=C/c1ccco1)NC(=S)Nc1ccccc1O	hcDAF12 agonist 6.8 (no result: DAX1 inh-2) | LXRb hcDAF ctr inactive | hcDAF12 conf inactive
C/C(C/C(C)=C1/SC(=S)NC1=O)=C1\SC(=S)NC1=O	hcDAF12 agonist 6.8 | LXRb hcDAF ctr inactive | hcDAF12 conf inactive
O=C(OCC(=O)c1c[nH]c2ccccc12)C1=COCCO1	ssDAF12 agonist 1.0, hcDAF12 agonist 7.2 | LXRb hcDAF ctr inactive | hcDAF12 conf 9.9
COC(=O)C1=C(C)NC2=C(C(=O)CCC2)C1c1coc2ccccc2c1=O (configuration not stated)	none
CCC(=O)Nc1ccc(NC(=O)c2ccccc2)nc1	ssDAF12 agonist 1.0, hcDAF12 agonist 7.0, DAX1 inh-1 4.1, hgDAF12 agonist 11 | LXRb hcDAF ctr inactive | hcDAF12 conf inactive
COC(=O)[C@]12C[C@H](CC(=O)NCc3ccc(C)o3)C(=O)N(CCc3ccc(OC)c(OC)c3)C1=C[C@H](C(C)C)O[C@@H]2C1CC1	none (no result: DAX1 inh-2)
CCOc1ccc(N2C(=O)C(=O)/C(=C(/O)c3ccccc3)C2c2ccccc2[N+](=O)[O-])cc1 (configuration not stated)	ssDAF12 agonist 1.3, hcDAF12 agonist 9.4 | LXRb hcDAF ctr inactive | hcDAF12 conf inactive
C/C(=N\NC(=O)c1c[nH]c2ccccc12)c1ccc2c(c1)OCO2	hcDAF12 agonist 7.2 | LXRb hcDAF ctr inactive | hcDAF12 conf inactive
COc1ccc(-c2nc3c4ccccc4ccn3c2CN2CCCCC2)cc1	hcDAF12 agonist 7.0 | LXRb hcDAF ctr inactive | hcDAF12 conf inactive
Cc1cc(N2CCOCC2)n2ncc(-c3ccccc3)c2n1	hcDAF12 agonist 9.4 | LXRb hcDAF ctr inactive | hcDAF12 conf 16
O=C(NC(=S)Nc1ccccc1N1CCCC1)c1ccco1	hcDAF12 agonist 7.6 (no result: DAX1 inh-2) | LXRb hcDAF ctr inactive | hcDAF12 conf inactive
Cc1ccc(N=Nc2c(C)[nH]n(C(N)=S)c2=O)cc1C	hcDAF12 agonist 9.2 | LXRb hcDAF ctr inactive | hcDAF12 conf 12
CCOc1ccc(-n2nc3cc(C)c(N)cc3n2)cc1	ssDAF12 agonist 1.8, hcDAF12 agonist 7.5, hgDAF12 agonist 12 | LXRb hcDAF ctr inactive | hcDAF12 conf 8.8
CS(=O)(=O)N(CC(=O)Nc1ccccc1C(=O)N1CCOCC1)c1ccc(Cl)cc1	none
O=C(/C=C(\Nc1cccc(OC(F)F)c1)c1ccccc1)c1ccccc1	none (no result: DAX1 inh-2)
COc1ccc(C(=O)O/N=C(\C)c2nccs2)cc1	none
O=C(CCCl)NC1CCCCN(Cc2ccc(OC(F)(F)F)cc2)C1=O (configuration not stated)	none (no result: DAX1 inh-2)
C/C(=N\NS(=O)(=O)c1ccc([N+](=O)[O-])cc1)c1c[nH]c2ccccc12	hcDAF12 agonist 11 | LXRb hcDAF ctr inactive | hcDAF12 conf inactive
O=[N+]([O-])c1ccccc1CSc1nc2ccccc2o1	hcDAF12 agonist 6.7 | LXRb hcDAF ctr inactive | hcDAF12 conf inactive
O=C(c1ccccc1I)N1CCC(Oc2cccnc2)CC1	none (no result: DAX1 inh-2)
O=C(/C=C/c1cccs1)Nc1ccc(N2CCOCC2)c(S(=O)(=O)Nc2ccccc2Cl)c1	none
O=C(CSc1nnc(COc2ccccc2)n1-c1ccc(Cl)cc1)Nc1ccc2c(c1)OCCO2	none (no result: DAX1 inh-2)
COc1ccccc1/C=N/N(C(C)=O)c1nc(-c2ccc(F)cc2)cs1	ssDAF12 agonist 1.2, hcDAF12 agonist 7.2 | LXRb hcDAF ctr inactive | hcDAF12 conf 10.7
O=[N+]([O-])c1cccc2ccc(/C=C/c3ccc(F)cc3)nc12	hcDAF12 agonist 8.5, hgDAF12 agonist 14.2 | LXRb hcDAF ctr inactive | hcDAF12 conf 6.0
CN(c1ccccc1)c1ccc(/C=N/N2CCOCC2)cc1	hcDAF12 agonist 7.0, hgDAF12 agonist 11, DAX1 inh-2 5.8 | LXRb hcDAF ctr inactive | hcDAF12 conf 5.9
N#Cc1ccc(-c2nc3ccc(Br)cn3c2Cc2ccsc2)cc1	none (no result: DAX1 inh-2)
c1ccc2[nH]c(CCCc3nc4ccccc4[nH]3)nc2c1	none
Cc1cc(N/N=C/c2ccccc2Br)nc2ccccc12	none
O=C(/C=C/c1ccccc1)NC1CC2CCC1C2 (configuration not stated)	none
C[C@@H]1CN([C@@H](C)CO)C(=O)CCCn2nncc2CO[C@@H]1CN(C)C(=O)c1ccccc1	none
CN(C)/C=C/C(=O)/C=C/c1ccc(Cl)cc1	none
Cc1cccnc1NC(N)=S	none

Screening data as filed in PubChem BioAssay.
